PABP polyA inh = PABP-poly(A) binding inhibition | 1% of 290,000 active | inhibition, % at 35 µM | PABP-poly(A) RNA binding, fluorescence polarization;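 also: calls also rest on retests at 20 µM and on dose response follow-up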
eIF4H FP inh = inhibitors of RNA binding by human eIF4H | 0.94% of 290,000 active | inhibition, % at 35 µM | AID 2012 | eIF4H fluorescence polarization binding assay;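 also: calls also rest on retests at 20 µM and on dose response follow-up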
PERK inh = inhibitors of human PERK kinase. CHO PERK-DD fusion, SEAP luminescence translation reporter. inhibition, % at 5.6 µM. 0.17% of 220,000 active;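 active = inhibition above the mean inhibition of all tested compounds plus 3 SD, set separately per screening campaign, cut at about 2.9% in these data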;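 also: PERK kinase domain activated by AP20187 dimerizer at 100 nM; 0% = DMSO with dimerizer and 100% = rapamycin at 8.4 µM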
MLLE-PAM2 inh = inhibitors of microRNA-mediated deadenylation, human PABP1 MLLE binding. 0.36% of 360,000 active. inhibition, % at 20 µM. P11940. AID 588489. GST-MLLE / FITC-PAM2 fluorescence polarization; in the data active = inhibition above about 35%, passing the limit was not always enough;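 also: plate controls were DMSO wells with GST-MLLE for no effect and wells lacking GST-MLLE protein for full effect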
GRK2 inh = blocks RNA aptamer binding to human GRK2; P25098; bead flow cytometry, FAM-aptamer displacement from GRK2; inhibition of aptamer binding, % at 10 µM; 0.59% of 330,000 active;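 active = inhibition of aptamer binding above 40%, roughly 3 SD of noise, on plates passing a quality check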;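 also: median bead fluorescence of bound FAM aptamer so fluorescent compounds give negative values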
Target sequence (P25098 whole entry, looked up): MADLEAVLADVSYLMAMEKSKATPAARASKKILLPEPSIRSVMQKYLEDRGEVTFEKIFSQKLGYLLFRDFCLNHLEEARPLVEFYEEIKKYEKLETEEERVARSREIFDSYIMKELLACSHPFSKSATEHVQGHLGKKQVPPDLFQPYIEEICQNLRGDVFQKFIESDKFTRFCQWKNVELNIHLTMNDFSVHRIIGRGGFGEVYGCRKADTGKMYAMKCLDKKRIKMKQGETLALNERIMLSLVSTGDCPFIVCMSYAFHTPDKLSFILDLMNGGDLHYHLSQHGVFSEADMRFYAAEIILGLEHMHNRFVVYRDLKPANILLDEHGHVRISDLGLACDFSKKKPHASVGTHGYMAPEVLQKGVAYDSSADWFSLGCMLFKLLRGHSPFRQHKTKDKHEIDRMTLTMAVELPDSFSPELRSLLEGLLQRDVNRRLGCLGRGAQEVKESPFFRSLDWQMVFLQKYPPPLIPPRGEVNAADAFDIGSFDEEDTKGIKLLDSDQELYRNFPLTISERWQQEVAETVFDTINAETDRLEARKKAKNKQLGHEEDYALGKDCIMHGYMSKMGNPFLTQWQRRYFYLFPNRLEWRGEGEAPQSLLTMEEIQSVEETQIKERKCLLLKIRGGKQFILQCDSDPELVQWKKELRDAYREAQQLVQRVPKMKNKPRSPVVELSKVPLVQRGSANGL
GRK2 inh confirm = human GRK2 inhibition confirmation, cherry pick 1; AID 504451; shares compounds with GRK2 inh; aptamer displacement, % at 10 µM; 4% of 2,000 active; bead-bound GRK2, FAM-aptamer displacement, flow cytometry;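 active = aptamer displacement above 40%, near three times the noise of non-fluorescent compounds, on plates passing quality checks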;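 also: negative values mostly reflect intrinsic compound fluorescence rather than true enhancement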
Aptamer quench 1 = counter-screen for GRK2 aptamer inhibitors: fluorescent aptamer quenchers. shares compounds with GRK2 inh. Fluorescent RNA aptamer beads, quenching, flow cytometry; stronger effect = higher value. fluorescence change (kMESF span), kMESF (no concentration beside the values). 110 tested, under 10 active. AID 504521;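 active = compounds whose bead fluorescence drops by more than 37 kMESF across the dose range, marking them as dye quenchers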
Aptamer quench SP = counter-screen for GRK2 aptamer inhibitors: fluorescent aptamer quenchers; 2,000 tested, under 10 active; Carboxyfluorescein RNA aptamer on beads, flow cytometry quenching; stronger effect = lower value; shares compounds with GRK2 inh; fluorescence response (% of DMSO), % at 10 µM;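 active = compounds that quench the bead-bound fluorescent RNA probe, cutting fluorescence to under half of the solvent control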;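 also: counterscreen run without GRK2 so only probe quenching by compound is measured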
GRK2 confirm 2 = confirmation of human GRK2 inhibitors binding RNA aptamer site | inhibition of aptamer binding, % at 10 µM | bead-bound GRK2, FAM-aptamer displacement, flow cytometry | shares compounds with GRK2 inh | AID 504782 | 360 tested, under 10 active;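 active = inhibition of aptamer binding above 40%, about triple the noise seen with nonglowing compounds, on plates passing quality control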;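 also: negative values mostly come from compounds that fluoresce themselves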
Aptamer quench 2 = quenches fluorescent RNA aptamer, GRK2 hit artifact; shares compounds with GRK2 inh; Streptavidin beads, FAM-RNA aptamer fluorescence quenching, flow cytometry; change in fluorescence (kMESF span), kMESF (concentration not given with the values); 25 tested, under 10 active;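 active = compounds quenching the bead-bound labeled aptamer, with fluorescence dropping by more than 37 kMESF over the dose range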
FAM quench CP2 = counter-screen for GRK2 binding hits: quenchers of fluorescent RNA aptamer. shares compounds with GRK2 inh. AID 588494. 360 tested, under 10 active. carboxyfluorescein RNA aptamer beads, flow cytometry quenching; stronger effect = lower value. fluorescence response vs DMSO, % at 10 µM;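 active = response vs DMSO under 50%, meaning signal dropped by over half, treated as fluorescence quencher; inconclusive = no clear call, values can overlap the other calls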;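 also: labelled aptamer on streptavidin beads without GRK2 as a quench counter-screen; 100% = bead fluorescence of DMSO wells and lower means quenching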
FAM quench DR = quenches fluorescent RNA aptamer, GRK2 hit artifact. Bead-bound FAM RNA aptamer fluorescence quenching, flow cytometry; stronger effect = lower value. 35 tested, under 10 active. shares compounds with GRK2 inh. AID 588496. fluorescence ratio to DMSO, % at 11.1 µM;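 active = compounds that dim the fluorescent label, raw bead signal shifting by over 33 units between lowest and highest dose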
* marks the source's active call; other numbers are inactive results; i = inactive; ? = inconclusive; · = not tested or not shown. Compounds with a hit are over-represented: about 1.9% of the library has one in this group of screens. Unless noted, no rule for the calls is given here.

SMILES	PABP polyA inh	eIF4H FP inh	PERK inh	MLLE-PAM2 inh	GRK2 inh	GRK2 inh confirm	Aptamer quench SP	others
COc1ccc2nc3ccccc3nc2c1NC(=O)c1ccc(Cl)cc1Cl	19	?	1	i	0	·	·
O=C(O)c1ccc(-c2ccc(/C=c3/sc4nc5ccccc5n4c3=O)o2)cc1Cl	78*	78	·	-70	80*	60*	94	Aptamer quench 1=10
O=C1CCCC2=C1C(c1ccc(Br)cc1)c1c([nH]c(=S)[nH]c1=O)N2 (stereo not drawn)	26	17	2	11	4	·	·
Cc1ccc(-c2cc(C(=O)N/N=C/c3ccco3)[nH]n2)cc1	-2	1	0	-5	87*	-1	100
O=C(Nc1ccc2c(c1)OCCO2)c1ccc(Br)s1	9	-2	-1	1	0	3	102
C=CCNC(=O)c1onc(CSc2ccc(Cl)cc2)c1C(=O)O	-2	-4	2	3	·	·	·
COc1cc2sc3cc(NCC[C@@H]4CCCN4C)ccc3c(=O)c2cc1OC	·	·	·	-26	77*	·	·	GRK2 confirm 2=-23;FAM quench CP2=97
CCC(C)c1ccc(NC(=S)N2CCN(C(=O)C3CCCO3)CC2)cc1 (stereo not drawn)	-2	-5	·	-79	74*	·	·	GRK2 confirm 2=-6;FAM quench CP2=101
COc1ccc(CNC(=O)CCS(=O)(=O)c2ccc(Br)cc2)cc1	11	36	·	22	89*	38	102	Aptamer quench 1=8.5;Aptamer quench 2=1.8;FAM quench DR=103
O=C(CCS(=O)(=O)c1ccccc1)Nc1ccc(Cl)cn1	8	37	·	-4	14	9	105
COC(=O)c1cccc(NC(=S)Nc2ccccc2Cl)c1	13	-1	1	21	3	·	·
Cc1ccc2c(nc3s/c(=C\c4ccc(-c5ccccc5C(=O)O)o4)c(=O)n32)c1C	38	43	·	-107	49*	2	105
C=C(C)C(=O)Nc1cccc(C2=NOC3(C2)C[C@@H](C(N)=O)N(C(=O)C(=C)C)C3)c1 (stereo partly drawn)	61*	93*	·	7	75*	43*	101	Aptamer quench 1=-0.7
COc1ccc(CN(C)C(=O)Cn2ccsc2=N)cc1OC	-5	-8	·	25	0	4	96
CC(NC(=O)COc1ccc(Oc2ccccc2)cc1)C(=O)O (stereo not drawn)	15	4	1	17	52*	-3	108
Cc1ccc(C)c(C(O)c2ncc(-c3cccc(C(F)(F)F)c3)[nH]2)c1 (stereo not drawn)	·	·	·	6	·	·	·
C=C(C)C(=O)Nc1cccc(C2=NOC3(C2)C[C@@H](C(N)=O)N(C(=O)c2ccc(Cl)cc2)C3)c1 (stereo partly drawn)	·	·	·	·	97*	92*	99	Aptamer quench 1=5.2
CN1C(=O)C(C)(C)c2cc(S(=O)(=O)N3CCCC(C(=O)NCc4ccccc4Cl)C3)ccc21 (stereo not drawn)	-2	0	·	-14	0	2	101
CCn1cc(Cl)c(C(=O)Nc2c(C)nn(Cc3c(F)c(F)c(F)c(F)c3F)c2C)n1	1	-2	·	4	·	·	·
O=C(CCS(=O)(=O)c1ccc(Br)cc1)NCCc1ccccc1	24	82	·	2	70*	43*	100	Aptamer quench 1=-0.7;Aptamer quench 2=-0.9
Cc1cc(C)cc(NC(=S)/C(=C(\[O-])c2ccc(Cl)s2)[n+]2cccc(C)c2)c1	-14	3	-1	3	2	·	·
CC(C)n1nc(C(=O)Nc2cccc(S(=O)(=O)N3CCOCC3)c2)c2ccccc2c1=O	·	·	·	-3	0	·	·
CCOC(=O)c1c(-c2ccc(F)cc2)csc1NC(=O)C1CC=CCC1C(=O)O (stereo not drawn)	?	?	1	39	95*	5	98
COc1ccc(NC(=O)CSc2nc3c([nH]c4ccccc43)c(=O)n2C)c(OC)c1	12	11	·	1	97*	·	·	GRK2 confirm 2=0;FAM quench CP2=96
CC(C)(C)c1ccc(S(=O)(=O)Nc2noc3ccccc23)cc1	-13	-3	·	-8	2	·	·
SMILES	PABP polyA inh	eIF4H FP inh	PERK inh	MLLE-PAM2 inh	GRK2 inh	GRK2 inh confirm	Aptamer quench SP	others
O=C(Cn1c(NCCO)nc2ccccc21)NCCc1ccccc1	-12	-4	2	-5	2	·	·
O=C(CNS(=O)(=O)c1ccc(Cl)c(C(F)(F)F)c1)NC1CCCCCC1	·	·	·	1	43*	·	·	GRK2 confirm 2=13;FAM quench CP2=100
CCCCN(C(=O)C1CC(=O)N(c2ccc(CC)cc2)C1)c1c(N)n(CCC)c(=O)[nH]c1=O (stereo not drawn)	·	·	·	-7	·	·	·
CC1CCN(c2nc(CN3CCCCC3)nc3scc(-c4ccccc4)c23)CC1	-1	5	-1	-21	0	-3	94
CCSC(=Nc1ccccc1)Nc1ccccc1	7	-6	0	-3	0	·	·
COC(=O)c1ccc(NC(=O)CCS(=O)(=O)c2ccc(Br)cc2)cc1	2	61	-1	-3	58*	34	101	Aptamer quench 1=16;Aptamer quench 2=0.7;FAM quench DR=103
c1cc2c3c(cccc3c1)NC(c1ccc3c(c1)OCO3)N2	26	23	·	-6	0	·	·
CCOC(=O)C(C)N1C(=O)S/C(=C\c2ccc(-c3ccccc3C(=O)O)o2)C1=O (stereo not drawn)	72*	101*	·	-6	84*	71*	103	Aptamer quench 1=-278
O=C(NC(=S)Nc1cccc(S(=O)(=O)NC2=NCCC2)c1)c1cc(-c2ccco2)nc2ccccc12	38	76	1	69	0	·	·
O=C(CCCN1C(=O)/C(=C/c2cccs2)SC1=S)Nc1cccc(C(=O)O)c1	-6	-1	1	14	95*	1	101
O=C(O)c1ccc(CNC(=O)C2CCN(S(=O)(=O)c3cccs3)CC2)cc1	·	·	·	9	·	·	·
CCOC(=O)C1CCCN(S(=O)(=O)c2cc3[nH]c(=O)c(=O)[nH]c3cc2C)C1 (stereo not drawn)	-5	-8	·	12	3	·	·
Cc1cc(=O)c2ccccc2[nH]1	-3	-2	1	0	37	1	98
O=C(/C=C/c1c(Cl)cccc1Cl)N1CCN(c2ncccn2)CC1	7	2	0	1	1	·	·

High-throughput results deposited in PubChem by several laboratories.
